Assay results reported in PubChem BioAssay (NCI).
Compounds without any hit were thinned out: in the full panel of roughly 83,000, 20% have a hit.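 Method: cells in 96-well plates; compound added at one concentration; 48 h incubation; percent growth measured; values under 10 scored active.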 A number with no mark means an inactive call. The source made the active and inactive calls.

system: SNB-75 CNS; experiment: NCI-60 one-dose screen, 48 h (100 = growth as untreated, 0 = no growth, -100 = all killed); conditions: 10 µM unless noted

SMILES | growth
N#C/C(=C\c1ccc(Br)cc1)n1nnc2cccc(F)c21 | -24.8% (active)
COc1cc2oc(-c3cccc(C(=O)Nc4ccc(Cl)cc4)c3)cc(=O)c2c(OC)c1OC | 70.6%
CS(=O)(=O)c1ccc(-c2cc(-c3nnc(SCC(=O)Nc4ccc(C(=O)/C=C/c5ccc(Cl)cc5)cc4)n3-c3ccccc3)c3ccccc3n2)cc1 | 72.3%
COc1ccccc1OCC(=O)N1CCCCCC1 | 91.4%
NC(=O)c1cccc(-n2ccc3cc(NC(=O)Nc4cc(C(F)(F)F)cc(C(F)(F)F)c4)ccc32)n1 | 41%
COc1cc2nc(-c3ccc(C(F)(F)F)cc3)cc(OCCCN3CCCCC3)c2cc1OC | -10.6% (active)
COc1ccc2c(Nc3ccc(NS(C)(=O)=O)cc3)c3ccccc3nc2c1 | -15.8% (active)
C=CCn1c(SCC(=O)Nc2ccc(C(=O)/C=C/c3cc(OC)c(OC)c(OC)c3)cc2)nnc1-c1cc(-c2ccc(S(C)(=O)=O)cc2)nc2ccccc12 | 55.7%
CN(C)c1ccc(-c2c(C#N)c(N)n3nc(N)c(C#N)c3c2C#N)cc1 | 88.5%
CCCCCN1C=C/C(=C\C(=O)N(C)c2cccc3ccccc23)c2ccccc21 | 103%
CCCCCOc1ccc(/C=N/Nc2cc(C)nc3ccc(Br)cc23)cc1 | 85.5%
COc1cccc(C(Cc2ccccc2)Nc2ccccc2)c1OC (stereo unspecified) | 90.1%
Cc1ccc(Nc2cc(=S)nc(N)[nH]2)cc1C | 78.1%
O=S(=O)(O)c1cc(O)c2c(N=Nc3ccc(Nc4ccccc4)c4c(S(=O)(=O)O)cccc34)cc(S(=O)(=O)O)cc2c1 | 96.2%
COc1cc2c(cc1[N+](=O)[O-])-c1ccc([N+](=O)[O-])cc1/C2=N\O | 75.5%
CS(=O)(=O)OCCN(CCOS(C)(=O)=O)c1ccc(/C=N/Nc2ccc([N+](=O)[O-])cc2[N+](=O)[O-])cc1 | 77.2%
COc1cc2c(cc1[N+](=O)[O-])-c1ccc([N+](=O)[O-])cc1/C2=N/NC(N)=S | 48.7%
CN(C)C(C(N)=O)c1ccc(Cl)cc1 (stereo unspecified) | 93.6%
CC(C)(C)OC(=O)N1CCN(c2ccc(N)cc2)C(=O)C1 | 87%

SMILES | growth
CC(=O)OCC(=O)C1(O)C(C)CC2C3C=C(C)C4=Cc5c(cnn5-c5ccccc5)CC4(C)C3C(O)CC21C (stereo unspecified) | -8.24% (active)
Cc1ccc(C2C3CC4CCCCC4N3[C@@]3(C(=O)Nc4cc(Cl)ccc43)C2C(=O)c2nc3ccccc3[nH]2)cc1 (stereo partly specified) | 45.1%
COc1ccc(-n2cc(-c3cc(OC)c(OC)c(OC)c3)n(C(C)=O)c2=O)cc1 | 69.5%
C=C(C)[C@@H]1CC[C@]2(C(=O)N3CCN(C)CC3)CC[C@]3(C)[C@H](CC[C@@H]4[C@@]5(C)CCC(=O)C(C)(C)[C@@H]5CC[C@]43C)[C@@H]12 | 85.2%
NC(=S)N/N=C(/c1ccccc1)c1ccccc1N | 101%
COc1ccc(C(=O)c2cc(C)c(OC)c(C)c2)c(OC)c1N(C(=O)C(Cl)Cl)C(=O)C(Cl)Cl | 56.4%
c1ccc(-c2nn(-c3ccccc3)[n+](-c3ccccc3-c3ccccc3)n2)cc1 | 29.7%
COc1ccc2c(c1)OC13Oc4cc(OC)ccc4C=C1CCCC3=C2 | 74.6%
CC(O)(CO)c1ccccc1 (stereo unspecified) | 92.5%
O=C(Nc1nc(-c2ccccc2Cl)cs1)c1cc(-c2ccccc2)nc2ccc(Cl)cc12 | 92.9%
COC(=O)N[C@H]1CCc2cc(OC)c(OC)c(OC)c2-c2ccc(SC)c(=O)cc21 | 32.4%
CCCCCCN(C)Cc1ccc(OCCOc2ccc(CN(C)CCCCCC)cc2)cc1 | 28.8%
CCOC(=O)N1CCc2c(sc3nc4nc[nH]n4c(=O)c23)C1 | 89.4%
CCOC(=O)c1c(C)nc2c(c1N)C(=O)C(=O)N2Cc1ccc(C(F)(F)F)cc1 | 62.2%
CC(=O)c1cccc(NS(=O)(=O)c2cccc(C(=O)Nc3ccc(Br)cc3)c2)c1 | 70.5% [25 µM]
COc1ccccc1C(C[N+](=O)[O-])c1c(-c2ccccc2)[nH]c2cc(C)ccc12 (stereo unspecified) | 42.7%
CC(C)Cc1ccc(C(C)C(=O)NCc2c[nH]c3ccc(Cl)cc23)cc1 (stereo unspecified) | 102%
CCCC1C(C(=O)OCC)=C(N)Oc2cc(O)ccc21 (stereo unspecified) | 76.9%
Cc1ccc(C(=O)Nc2ccccc2C(=O)N/N=C(\c2ccccc2)c2ccccn2)cc1 | 22.1%

system: SNB-19 CNS; experiment: as above; conditions: 10 µM unless noted

SMILES | growth
N#C/C(=C\c1ccc(Br)cc1)n1nnc2cccc(F)c21 | 25.6%
COc1cc2oc(-c3cccc(C(=O)Nc4ccc(Cl)cc4)c3)cc(=O)c2c(OC)c1OC | 52.7%
CS(=O)(=O)c1ccc(-c2cc(-c3nnc(SCC(=O)Nc4ccc(C(=O)/C=C/c5ccc(Cl)cc5)cc4)n3-c3ccccc3)c3ccccc3n2)cc1 | 85.2%
COc1ccccc1OCC(=O)N1CCCCCC1 | 96.2%
NC(=O)c1cccc(-n2ccc3cc(NC(=O)Nc4cc(C(F)(F)F)cc(C(F)(F)F)c4)ccc32)n1 | 42%
COc1cc2nc(-c3ccc(C(F)(F)F)cc3)cc(OCCCN3CCCCC3)c2cc1OC | 62.5%
COc1ccc2c(Nc3ccc(NS(C)(=O)=O)cc3)c3ccccc3nc2c1 | 13.2%
C=CCn1c(SCC(=O)Nc2ccc(C(=O)/C=C/c3cc(OC)c(OC)c(OC)c3)cc2)nnc1-c1cc(-c2ccc(S(C)(=O)=O)cc2)nc2ccccc12 | 74.1%
CN(C)c1ccc(-c2c(C#N)c(N)n3nc(N)c(C#N)c3c2C#N)cc1 | 95.4%
CCCCCN1C=C/C(=C\C(=O)N(C)c2cccc3ccccc23)c2ccccc21 | 99.7%
CCCCCOc1ccc(/C=N/Nc2cc(C)nc3ccc(Br)cc23)cc1 | 43.2%
COc1cccc(C(Cc2ccccc2)Nc2ccccc2)c1OC (stereo unspecified) | 104%
Cc1ccc(Nc2cc(=S)nc(N)[nH]2)cc1C | 90.1%
O=S(=O)(O)c1cc(O)c2c(N=Nc3ccc(Nc4ccccc4)c4c(S(=O)(=O)O)cccc34)cc(S(=O)(=O)O)cc2c1 | 103%
COc1cc2c(cc1[N+](=O)[O-])-c1ccc([N+](=O)[O-])cc1/C2=N\O | 79.4%
CS(=O)(=O)OCCN(CCOS(C)(=O)=O)c1ccc(/C=N/Nc2ccc([N+](=O)[O-])cc2[N+](=O)[O-])cc1 | 82.7%
COc1cc2c(cc1[N+](=O)[O-])-c1ccc([N+](=O)[O-])cc1/C2=N/NC(N)=S | 58.8%
CN(C)C(C(N)=O)c1ccc(Cl)cc1 (stereo unspecified) | 99.9%
CC(C)(C)OC(=O)N1CCN(c2ccc(N)cc2)C(=O)C1 | 99.9%

SMILES | growth
CC(=O)OCC(=O)C1(O)C(C)CC2C3C=C(C)C4=Cc5c(cnn5-c5ccccc5)CC4(C)C3C(O)CC21C (stereo unspecified) | 10.3%
Cc1ccc(C2C3CC4CCCCC4N3[C@@]3(C(=O)Nc4cc(Cl)ccc43)C2C(=O)c2nc3ccccc3[nH]2)cc1 (stereo partly specified) | 49.7%
COc1ccc(-n2cc(-c3cc(OC)c(OC)c(OC)c3)n(C(C)=O)c2=O)cc1 | 86.1%
C=C(C)[C@@H]1CC[C@]2(C(=O)N3CCN(C)CC3)CC[C@]3(C)[C@H](CC[C@@H]4[C@@]5(C)CCC(=O)C(C)(C)[C@@H]5CC[C@]43C)[C@@H]12 | 81.5%
NC(=S)N/N=C(/c1ccccc1)c1ccccc1N | 101%
COc1ccc(C(=O)c2cc(C)c(OC)c(C)c2)c(OC)c1N(C(=O)C(Cl)Cl)C(=O)C(Cl)Cl | 26.4%
c1ccc(-c2nn(-c3ccccc3)[n+](-c3ccccc3-c3ccccc3)n2)cc1 | 27.9%
COc1ccc2c(c1)OC13Oc4cc(OC)ccc4C=C1CCCC3=C2 | 54.7%
CC(O)(CO)c1ccccc1 (stereo unspecified) | 98.3%
O=C(Nc1nc(-c2ccccc2Cl)cs1)c1cc(-c2ccccc2)nc2ccc(Cl)cc12 | 80.6%
COC(=O)N[C@H]1CCc2cc(OC)c(OC)c(OC)c2-c2ccc(SC)c(=O)cc21 | 31.1%
CCCCCCN(C)Cc1ccc(OCCOc2ccc(CN(C)CCCCCC)cc2)cc1 | 27.9%
CCOC(=O)N1CCc2c(sc3nc4nc[nH]n4c(=O)c23)C1 | 106%
CCOC(=O)c1c(C)nc2c(c1N)C(=O)C(=O)N2Cc1ccc(C(F)(F)F)cc1 | 59.3%
CC(=O)c1cccc(NS(=O)(=O)c2cccc(C(=O)Nc3ccc(Br)cc3)c2)c1 | 53.9% [25 µM]
COc1ccccc1C(C[N+](=O)[O-])c1c(-c2ccccc2)[nH]c2cc(C)ccc12 (stereo unspecified) | 81%
CC(C)Cc1ccc(C(C)C(=O)NCc2c[nH]c3ccc(Cl)cc23)cc1 (stereo unspecified) | 96.2%
CCCC1C(C(=O)OCC)=C(N)Oc2cc(O)ccc21 (stereo unspecified) | 103%
Cc1ccc(C(=O)Nc2ccccc2C(=O)N/N=C(\c2ccccc2)c2ccccn2)cc1 | 26.2%
